A selection: hits, their analogues and other compounds. The true share with any hit is near 18%.
VDR inhibitor: vitamin D3 receptor (human) inhibition; Potency, µM, for the others: max response, negative = inhibition, most hits filed as inhibitors; P11473; VDR-SRC2-3 peptide fluorescence polarization, 2 h; 0.93% of 400,000 active
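Inhibition of the VDR/SRC2-3 peptide interaction is quantified by fluorescence polarization. Compounds (23 nl, pintool) incubate with the reagents for 2 hours at ambient room temperature.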
PLK1 PBD inh: inhibitors of human PLK1 polo-box domain binding | P53350 | Plk1 PBD binding of FITC phosphopeptide, fluorescence polarization | Potency, µM, for inactives: max response, negative = inhibition, usual class: inhibitors | 2.8% of 360,000 active | AID 720504; note: series mostly up to about 57 µM; nearly all actives have a fitted effect of over 65% in size
KAT2A inh: inhibitors of human GCN5L2 histone acetyltransferase; Q92830; GCN5L2 HAT assay, ThioGlo1 CoA-SH fluorescence; 0.21% of 390,000 active; Potency, µM (series often up to 58.9 µM), without a hit: top-dose activity change, negative = inhibition, actives largely listed as inhibitors
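Compounds, pin-transferred from DMSO stocks, meet 20nM GCN5L2 for 15 min before the reaction begins with H3(1-25) peptide (75uM) and acetyl-CoA (70uM). Thiol-reactive ThioGlo1 reports CoA release over 20 min at room temperature.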
DT40 TDP1 CPT: growth inhibition of DT40 Tdp1-/-;hTDP1 cells with camptothecin (screen for TDP1 inhibitors); AID 686979; Potency, µM (highest dose often 46.2 µM), without a hit: top-dose activity change, negative = growth inhibition, hits mostly inhibitors; chicken DT40 Tdp1-/-;hTDP1 cells + 20 nM CPT, ATP luminescence, 48 h; 12% of 420,000 active; note: nearly all actives have a fitted effect of over 55% in size
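Chicken DT40 Tdp1-/- cells stably complemented with human TDP1 were seeded at 400 cells/well in medium containing 20 nM camptothecin, exposed to pin-transferred compounds, and grown at 37 °C for at least 48 hr. Viability was read as ATP luminescence.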
DT40 TDP1 no CPT: qHTS for Inhibitors of human tyrosyl-DNA phosphodiesterase 1 (TDP1): qHTS in cells in absence of CPT | DT40 Tdp1-/- hTDP1 cells, no CPT, ATP luminescence, 48 h | Potency, µM (highest dose often 46.2 µM), for the others: at the highest dose activity change, negative = growth inhibition, actives largely listed as inhibitors | 15% of 420,000 active; note: nearly all actives have a fitted effect of over 55% in size
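DT40 Tdp1-/-;hTDP1 cells, no CPT (DMSO vehicle only), 400 cells/well; compounds pin-transferred; ≥48 hr, 37 °C; CellTiter-Glo 30 min RT dark, luminescence read.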
TDP1 block: inhibitors of human tyrosyl-DNA phosphodiesterase TDP1. recombinant TDP1, AlphaScreen DNA substrate cleavage. AID 485290. 0.28% of 350,000 active. Potency, µM (top dose mostly 130 µM), without a hit: at the top dose activity change, negative = inhibition, most hits filed as inhibitors. Q9NUW8; note: nearly all actives have a fitted effect of over 40% in size
Target sequence (Q9NUW8 whole entry, looked up): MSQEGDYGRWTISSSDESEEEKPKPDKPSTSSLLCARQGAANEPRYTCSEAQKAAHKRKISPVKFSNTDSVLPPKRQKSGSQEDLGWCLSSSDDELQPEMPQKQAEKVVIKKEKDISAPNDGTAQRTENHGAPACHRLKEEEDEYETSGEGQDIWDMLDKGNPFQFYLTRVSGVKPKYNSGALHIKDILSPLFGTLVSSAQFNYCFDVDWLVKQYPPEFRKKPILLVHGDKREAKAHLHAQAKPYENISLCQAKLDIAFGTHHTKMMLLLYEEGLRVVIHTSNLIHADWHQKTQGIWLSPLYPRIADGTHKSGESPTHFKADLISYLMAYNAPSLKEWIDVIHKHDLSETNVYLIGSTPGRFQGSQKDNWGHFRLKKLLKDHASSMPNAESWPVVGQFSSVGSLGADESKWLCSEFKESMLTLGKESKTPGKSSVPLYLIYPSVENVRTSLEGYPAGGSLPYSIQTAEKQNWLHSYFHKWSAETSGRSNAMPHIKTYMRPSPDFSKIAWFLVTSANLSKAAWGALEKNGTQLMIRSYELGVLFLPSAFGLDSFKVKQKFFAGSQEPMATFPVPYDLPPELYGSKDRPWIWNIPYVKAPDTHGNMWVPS
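Steps: enzyme plus compound, 15 min RT; add biotin/phosphotyrosine-FITC oligonucleotide (15 nM final), react 5 min; add donor/acceptor beads (10 ug/ml final), 10 min; read AlphaScreen. Tdp1 at 1 nM final.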
* = called active by the depositor; ? = inconclusive; · = no result given; [ ] = dose if it differs, or a comment. Calls come from the whole dose curve; as a rule, active = well fitted curve in the direction sought with a large enough effect; inconclusive = small, poorly fitted or top-dose-only effect, or another doubt; inactive = no such curve, though single readings can be large; an effect the other way counts as inactive or inconclusive. % is set by controls: 0 for no effect and ±100 for the full control effect; potency is the fitted concentration of half-maximal effect.

SMILES	VDR inhibitor	PLK1 PBD inh	KAT2A inh	DT40 TDP1 CPT	DT40 TDP1 no CPT	TDP1 block
COc1cnc(-c2ccccc2)nc1Sc1ccccc1	-2.5%	-9.5%	-7.0%	0.2%	?	-4.8%
O=C(CCc1nnc2ccc(NCc3ccccc3)nn12)NC1CCCCC1	-12.9%	23.8µM*	-4.6%	-29.7%	20.0%	5.4%
COc1ccc(OC)c(CN2CCN(C(=O)c3cccc(S(=O)(=O)Nc4ccccc4OC)c3)CC2)c1	-11.7%	-5.0%	0.5%	?	?	0.2%
CC1CCc2c(sc3nnn(CC(=O)Nc4cccc(C(F)(F)F)c4)c(=O)c23)C1 (configuration not stated)	-13.9%	·	-8.6%	?	20.6µM*	-1.1%
Cc1cc(C(=O)Cn2c(CO)nc3ccccc32)c(C)n1C	12.6%	-4.5%	?	?	16.4µM*	0.0%
COc1cc(/C=C2/CC(C)OC2=O)c([N+](=O)[O-])cc1OC (configuration not stated)	1.4%	-9.5%	2.7%	-0.4%	?	3.7%
Cc1ccc(S(=O)(=O)N2CCCCC2)cc1NC(=O)Cc1cccs1	-5.1%	-11.5%	-3.0%	-29.0%	3.3%	-1.4%
COc1ccc(/C=C/C(=O)NC(=S)NNC(=O)c2cc(OC)c(OC)c(OC)c2)cc1OC	0.7%	-6.6%	-14.8%	?	14.6µM*	5.1%
O=S(=O)(NCC(c1cccs1)S(=O)(=O)c1ccccc1)c1ccccc1 (configuration not stated)	2.3%	·	-1.7%	1.16µM*	1.84µM*	-5.2%
O=C(CI)Nc1cccc2cccnc12	7.4%	·	·	·	·	·
CCNC(=O)C1(C)CCCN(C(=O)c2ccc3sccc3c2)C1 (configuration not stated)	·	0.3%	·	-12.3%	2.0%	·
COc1ccccc1-c1cn[nH]c1-c1ccc(OCc2ccccc2F)cc1O	31.9%	3.2%	-14.8%	18.4µM*	14.6µM*	6.3%
COc1ccccc1CC(=N)N1C[C@@H]2C(=O)CCC(c3ccccc3)(c3ccccc3)[C@@H]2C1	-8.2%	·	-12.0%	11.9µM*	21.1µM*	17.8%[56.1 µM]
Cc1cccc(-n2c(O)c(C=NCc3ccccn3)c3ccccc3c2=O)c1	1.1%	-11.2%	-5.7%	18.4µM*	?	5.3%
CC(NCC1(N2CCOCC2)CCCCC1)C(=O)Nc1ccc(Cl)cc1Cl (configuration not stated)	-9.2%	-2.1%	-1.5%	?	11.4%	-4.9%
COc1cc(NC(=O)CSc2nc(C)c(C(=O)Nc3ccccc3)c(-c3ccc(OC)c(OC)c3)c2C#N)c(OC)cc1Cl	-0.3%	·	-3.5%	3.2%	-0.7%	2.2%[12.3 µM]
CCC1(c2ccc(Cl)cc2)NC(=O)N(CC(=O)NC2CCCC(C)C2C)C1=O (configuration not stated)	0.0%	4.5%	-0.9%	23.1µM*	25.9µM*	0.6%
O=c1onc(-c2ccc(Cl)cc2Cl)n1-c1cccnc1	-4.8%	6.4%	0.2%	4.5%	-3.6%	0.0%
Cc1cccc(C)c1NC(=O)c1sc(-n2nc(C)c(Cc3ccccc3)c2C)nc1C	7.9%	·	-6.0%	?	?	-0.5%
COC(=O)c1cc(N/C(N)=N/c2nc(C)cc(C)n2)cc(C(=O)OC)c1	·	0.8%	·	?	?	·
CCOC(=O)c1c(NC(=O)OC)sc(C(=O)N(CC)CC)c1C	-5.5%	23.8µM*	0.5%	?	?	-2.2%
CC1/C=C/C=C/C=C/C=C/C=C/C=C/C=C/C(OC2OC(C)C(O)C(N)C2O)CC2O[C@@](O)(CC(O)CC(O)C(O)CCC(O)CC(O)CC(=O)OC(C)[C@H](C)C1O)CC(O)C2C(=O)O (some centres not stated)	50.1µM*	·	-23.0%	-0.6%	0.2%	?
Cc1ccc(/C=N\NC(=O)c2cncc(Br)c2)o1	2.6%	-16.5%	-14.5%	-4.5%	-3.9%	0.0%
Cc1ccccc1C(=O)NC(=S)Nc1sc2c(c1C#N)CCC(C)C2 (configuration not stated)	-12.5%	18.9µM*	-11.7%	?	?	10.5%
COc1cc(C2c3cc4c(cc3OC(NCCc3ccccc3)C2C)OCO4)cc(OC)c1OC (configuration not stated)	-4.2%	-1.2%	·	1.03µM*	0.82µM*	·
SMILES	VDR inhibitor	PLK1 PBD inh	KAT2A inh	DT40 TDP1 CPT	DT40 TDP1 no CPT	TDP1 block
O=C(O)C1CC[C@@](C(=O)O)(c2ccccc2)c2ccccc21 (some centres not stated)	4.9%	·	·	11.2%[9.04 µM]	11.0%[9.04 µM]	1.2%
O=C(Nc1ccccc1C(=O)NC(Cc1ccccc1)C(=O)O)c1ccccc1 (configuration not stated)	-2.8%	-20.0%	0.2%	-7.1%	-3.4%	-2.4%
CC1CN(S(=O)(=O)c2ccc(C(=O)Nc3ccc(S(=O)(=O)N4CCOCC4)cc3)cc2)CC(C)O1 (configuration not stated)	2.6%	-4.4%	-23.3%	?	13µM*	2.8%
CC1(O)C(c2ccccc2)=Nc2ccccc21 (configuration not stated)	·	8.5%	·	?	?	·
CCN1CCN(Cc2c(O)ccc3c2O/C(=C\c2ccccc2)C3=O)CC1	14.1%	-14.3%	-17.3%	-22.5%	-17.7%	4.6%
C/C(=N\NC(=O)c1ccc(Br)cc1)c1cccc(NC(=O)c2cccnc2)c1	9.3%	1.8%	6.9%	-7.7%	-21.0%	-8.1%
COc1cc(OC)cc(C(=O)Nc2ccc3c(c2)N(C2CCCC2)C(=O)c2ccccc2S3)c1	5.1%	·	-3.4%	-16.3%	?	-5.4%
CCN1CCN(c2nc(-c3ccccn3)nc3ccccc23)CC1	-20.0%	-8.2%	?	?	20.6µM*	6.0%

From PubChem
